Values joined by “and” are separate entries in the source; they are usually repeats but may differ in a detail not shown here. Identical values can stand only once.
Tests used:
Type in all cases: functional
[1] = target: Solute carrier family 2, facilitated glucose transporter member 1 (Homo sapiens) (UniProt P11166); test: ST_JUDE_LEISH: Cytotoxicity at 2uM final concentration against transgenic Leishmania Mexicana promastigotes LmGLUT1 that are glucose transport deficient and complemented with the human glucose transporter GLUT1. Activity is measured by DNA content using SYBR green in vitro
[2] = target: Hexose transporter 1 (Plasmodium falciparum) (UniProt O97467); test: ST_JUDE_LEISH: Cytotoxicity at 2uM final concentration against transgenic Leishmania Mexicana promastigotes LmPfHT that are glucose transport deficient and complemented with the Plasmodium falciparum hexose transporter. Activity is measured by DNA content using SYBR green in vitro
[3] = target: Glucose transporter (Leishmania mexicana) (UniProt O61059); test: ST_JUDE_LEISH: Cytotoxicity at 2uM final concentration against transgenic Leishmania Mexicana promastigotes LmGT2 that are glucose transport deficient and complemented with the L. Mexicana glucose transporter 2. Activity is measured by DNA content using SYBR green in vitro

Solute carrier family 2, facilitated glucose transporter member 1 (Homo sapiens), sequence (P11166 whole entry): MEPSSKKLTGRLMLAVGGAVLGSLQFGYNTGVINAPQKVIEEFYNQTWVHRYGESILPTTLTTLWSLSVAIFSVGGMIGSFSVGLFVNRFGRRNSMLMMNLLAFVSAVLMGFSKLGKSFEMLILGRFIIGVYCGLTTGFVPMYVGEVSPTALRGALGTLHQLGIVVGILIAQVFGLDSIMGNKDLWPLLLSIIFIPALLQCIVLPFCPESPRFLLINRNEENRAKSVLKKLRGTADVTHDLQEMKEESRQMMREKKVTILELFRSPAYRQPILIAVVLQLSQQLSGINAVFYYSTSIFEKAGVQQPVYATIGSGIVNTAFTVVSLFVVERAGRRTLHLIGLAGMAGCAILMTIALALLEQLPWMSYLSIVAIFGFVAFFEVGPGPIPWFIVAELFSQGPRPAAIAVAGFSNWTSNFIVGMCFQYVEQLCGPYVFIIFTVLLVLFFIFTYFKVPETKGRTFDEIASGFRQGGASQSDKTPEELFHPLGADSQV

Structure (SMILES) | inhibition [1] | inhibition [2] | inhibition [3]
Cc1cc2ccc(CNCCc3ccccc3Br)cc2nc1N | 3.28% | 2.77% | 3.87%
COC(=O)c1ccc(CC(C)NCC(O)c2cccc(I)c2)cc1 (stereo not given) | -0.53% | -1% | 0.29%
CN1CC=C(c2c[nH]c3ccc(C(=O)c4nccs4)cc23)CC1 | -1.82% | -1.47% | -1.62%
CC(C)CN1CCC(N(C)c2cc(NC(=O)c3cccc(F)c3)ccn2)CC1 | -1.6% | 0.49% | 0.5%
CC(=O)N(Cc1ccccc1-c1cccc(CNCc2ccc3c(c2)OCO3)c1)C1CCN(Cc2ccccc2)CC1 | 3.8% | 5.58% | 3.79%
COc1cccc(CN2CCC(CCOC(c3ccccc3)c3ccc(Cl)cc3)CC2)c1O (stereo not given) | 26.2% | 26.5% | 12.5%
COc1ccc(OC)c(CNCC(O)c2cc(C(F)(F)F)cc(C(F)(F)F)c2)c1 (stereo not given) | 5.31% | 6.21% | 3.49%
Cc1ccc(/C=C/C(=O)NC2CCC(CN3CCC(c4c[nH]c5ccccc45)CC3)CC2)cc1C (stereo not given) | 3.87% and 0.74% | 3.35% and 0.58% | -0.3% and -2.39%
CC(C)n1ncc2c(C(=O)Nc3ccc(C#N)c(Cl)c3)cc(C3CC3)nc21 | 2.24% | 1.01% | 3.4%
CCCCC/C=C/C(=O)NC1CCC(CN2CCC(c3c[nH]c4ccccc34)CC2)CC1 (stereo not given) | 2.84% | 2.43% | 4.05%
COc1ccc2[nH]cc(C3CC4CCC(C3)N4CCC3CCN(C(=O)/C=C/c4ccc(Cl)c(Cl)c4)CC3)c2c1 (stereo not given) | -0.2% | 1.01% | 0.71%
O=C(/C=C/c1ccc(Cl)c(Cl)c1)NC1CCC(CN2CCC(c3c[nH]c4cc(O)ccc34)CC2)CC1 (stereo not given) | 3.03% | 0.88% | -0.33%
CC(=O)N(Cc1ccccc1-c1ccc(CNCCc2ccccc2)cc1)C1CCN(Cc2ccccc2)CC1 | 2.55% | 2.41% | 1.25%
CN(C)CCCn1cc(C(=O)OC2CC3CCC(C2)N3C)c2cc(-c3ccccc3)ccc21 (stereo not given) | 12.9% | 6.68% | 9.57%
CC[C@H]1CN2CC[C@H]1C[C@H]2[C@H](O)c1cc(Cl)nc2ccc(OC)cc12 | 2.23% | 1.71% | 1.61%
CC(=O)Nc1ccc2[nH]cc(C3CCN(CC4CCN(C(=O)/C=C/c5ccc(Cl)c(Cl)c5)CC4)CC3)c2c1 | 0.82% | -0.9% | 3.23%
CCc1ccc(CC(C)NCC(O)c2ccccc2)cc1 (stereo not given) | 1.06% | 1.04% | 1.94%
CC(=O)C1(c2ccccc2)CCN(CCC2(c3ccc(Cl)c(Cl)c3)CN(C(=O)Nc3cccc(C(F)(F)F)c3)CCO2)CC1 (stereo not given) | 7.51% | 4.19% | 3.14%
CC[C@H]1CN2CC[C@@H]1C[C@H]2[C@H](O)c1cc(N2CCC(c3ccccc3)CC2)nc2ccc(OC)cc12 | 8.84% | 6.56% | 2.67%
O=C(NC1CCC(CN2CCC(c3c[nH]c4ccccc34)CC2)CC1)c1cc(-c2ccccc2)c(C(F)(F)F)s1 (stereo not given) | 11.2% | 14.7% | 6.95%
O=C(/C=C/c1ccc(Cl)cc1)NC1CCC(CN2CCC(c3c[nH]c4ccccc34)CC2)CC1 (stereo not given) | 0.07% and -1.03% | 0.24% and -2.23% | -1.22% and 2.14%
COC(=O)c1ccc(CC(C)NCC(O)c2cccc3ccccc23)cc1 (stereo not given) | 4.9% | 3.26% | 2.22%

Structure (SMILES) | inhibition [1] | inhibition [2] | inhibition [3]
COc1ccc2[nH]cc(C3CCN(Cc4ccc(NC(=O)c5ccc(-c6ccccc6)cc5)cc4)CC3)c2c1 | 3.87% | 2.27% | 3.28%
O=C(/C=C/c1ccc(Cl)c(Cl)c1)NC1CCC(CN2CCC(c3c[nH]c4ccccc34)CC2)CC1 (stereo not given) | 2.35% | 1.2% | 1.83%
COc1cccc(C(=O)C2CC2CN2CC=C(c3c[nH]c4ccc(OC)nc34)CC2)c1 (stereo not given) | 0.65% | 1.41% | 1.94%
CN1C(=O)[C@H](NC(=O)[C@@H](Cc2ccccc2)NC(=S)Nc2ccccc2)N=C(c2ccccc2)c2ccccc21 | 1.25% | 0.57% | 1.74%
O=C(C=C1c2ccccc2-c2ccccc21)NC1CCC(CN2CCC(c3c[nH]c4ccccc34)CC2)CC1 (stereo not given) | 0.2% and -2.16% | 0.36% and -1.31% | -0.17% and -1.28%
C/C=C1\CN2CC[C@H]1C[C@@H]2[C@@H](O)c1ccnc2ccc(O)cc12 | 2.02% | 1.55% | 2.5%
Cc1c(C(=O)NC2CCC(CN3CCC(c4c[nH]c5ccccc45)CC3)CC2)cnn1-c1c(Cl)cc(Cl)cc1Cl (stereo not given) | 1.64% | 1.93% | -1.52%
O=C(NC1CCC(CN2CCC(c3c[nH]c4ccccc34)CC2)CC1)c1ccc(-c2ccccc2[N+](=O)[O-])o1 (stereo not given) | 3.68% | 1.85% | -0.67%
CC1=CC(=O)[C@@H](O)[C@]2(C)[C@H]3[C@@]4(O)OC[C@@]35[C@@H](C[C@@H]12)OC(=O)C[C@H]5[C@@H](C)[C@H]4O | 7.27% | 2.51% | 0.79%
COC(=O)c1ccc(CC(C)NCC(O)c2cccc(C(F)(F)F)c2)cc1F (stereo not given) | 2.16% | 2.23% | 2.51%
COc1ccc2nc(-c3ccc(F)cc3)cc([C@@H](O)[C@@H]3C[C@@H]4CCN3CC4C=NO)c2c1 (stereo not given in full) | 4.55% | 4.75% | 3.7%
COC(=O)c1ccc(CC(C)NCC(O)c2ccccc2Cl)cc1 (stereo not given) | 0.96% | 0.22% | 1.21%
COc1ccc(C=CC(=O)N2CCC(CN3CCC(c4c[nH]c5ccccc45)CC3)CC2)cc1OC | 1.11% | 0.91% | -0.06%
CCOc1ccc(Br)cc1/C=C/C(=O)Nc1ccc2c(c1)C1CCC2N1C (stereo not given) | 2.58% | 0.43% | 3.45%
CC[C@H]1CN2CCc3cc(OC)c(OC)cc3[C@@H]2C[C@@H]1C[C@H]1NCCc2cc(OC)c(OC)cc21 | 96.8% | 94% | 90.3%
COc1cc(C(=O)NC2CCC(CN3CCC(c4c[nH]c5ccccc45)CC3)CC2)cc(Cl)n1 (stereo not given) | 1.3% | -0.71% | 2.31%
COc1cc(C=CC(=O)NC2CCC(CN3CCC(c4c[nH]c5ccccc45)CC3)CC2)cc(OC)c1 (stereo not given) | -1.01% | -2.18% | -3.65%
C=Cc1cc(OC)c2c(c1)c(=O)oc1c2cc(OC)c2c(O)ccc([C@H]3O[C@H]([C@H](C)O)[C@H](O)[C@H]3O)c21 | 12.1% | 32.6% | 8.58%
CC[C@H]1CN2CC[C@H]1C[C@H]2[C@H](O)c1cc(-c2ccc(OC(F)(F)F)cc2)nc2ccc(OC)cc12 | 4.51% | 2.38% | 3.6%
Cc1cc(CN2CCN(CCOC(c3ccccc3)c3ccccc3)CC2)ccc1O | 16% | 13.2% | 13.6%
CC[C@H]1CN2CC[C@@H]1C[C@H]2[C@H](O)c1cc(-c2cccnc2)nc2ccc(OC)cc12 | 4.01% | 4.01% | 4.02%
CC[C@H]1CN2CC[C@@H]1C[C@@H]2[C@@H](O)c1cc(-c2ccc(F)cc2)nc2ccc(OC)cc12 | 4.08% | 3.07% | 5.29%

Structure (SMILES) | inhibition [1] | inhibition [2] | inhibition [3]
COc1cc(NC(=O)c2nn(CCCN3CCC4(CC3)C(=O)NCN4c3ccccc3)cc2-c2ccc(Cl)c(Cl)c2)cc(OC)c1OC | -0.06% | 8.62% | 0.13%
CC[C@H]1CN2CC[C@@H]1C[C@H]2[C@H](O)c1ccnc2ccc(Cl)cc12 | 2.97% | 3.95% | 3.25%
O=C(C=Cc1ccc(Br)cc1)NC1CCC(CN2CCC(c3c[nH]c4ccccc34)CC2)CC1 (stereo not given) | 2.45% | 2.86% | 4.98%
COC(=O)c1ccc(CC(C)NCC(O)c2cccc(OC(F)(F)F)c2)cc1 (stereo not given) | 0.35% | 1.5% | 1.7%
CC(=O)Nc1ccc(CN2CCC(N(C)c3cc(NC(=O)c4cccs4)ccn3)CC2)cc1 | -1.53% | 0.83% | -0.48%
O=S(=O)(NC1CCC(CN2CCC(c3c[nH]c4ccccc34)CC2)CC1)c1ccc(Cl)c(Cl)c1 (stereo not given) | -2.62% | -1.92% | -2.55%
Cc1[nH]c2ccccc2c1C1=CCN(CCCCC2(C)C(=O)Nc3ccccc32)CC1 (stereo not given) | 2.98% | 2.07% | -0.37%
CCCc1c(C(=O)NC2CCC(CN3CCC(c4c[nH]c5ccccc45)CC3)CC2)cnn1-c1ccc(Cl)cc1 (stereo not given) | -0.47% | -1.46% | -1.49%
O=C(O)c1ccc2nc(-c3ccc(-c4ccccc4)cc3)n(C3CCN(Cc4ccc(-c5ncc[nH]5)cc4)CC3)c2c1 | 9.41% | 8.89% | 8.84%
CC1=C(C(=O)NC2CCC(CN3CCC(c4c[nH]c5ccccc45)CC3)CC2)Cc2ccccc21 (stereo not given) | -3.48% and -2.8% | 2.28% and -2.66% | -4.68% and 10.4%
COc1ccccc1CC(C)NCC(O)c1cccc(Cl)c1 (stereo not given) | -0.34% | 4.23% | 1.87%
CNC(=O)c1ccc2[nH]cc(C3CCN(CC4CCC(NC(=O)/C=C/c5ccccc5Cl)CC4)CC3)c2c1 (stereo not given) | 10.8% | 9.61% | 8.45%
Oc1cccc(C2CCCN(Cc3cccc4cc[nH]c34)C2)c1 (stereo not given) | 2.13% | 4% | 3.75%
CC[C@H]1CN2CC[C@H]1C[C@@H]2[C@H](O)c1ccnc2ccc(O)cc12 | -0.84% | -0.85% | 0.24%
O=C(Nc1ccc(Oc2ccccc2)cc1)NC1CCC(CN2CCC(c3c[nH]c4ccccc34)CC2)CC1 (stereo not given) | 1.21% | 0.51% | -0.05%
C[C@@H](CC1CCCCC1)NCc1ccccc1O | 4.7% | 11.1% | 3.31%
CS(=O)(=O)Nc1ccc2c(C3CCN(CC4CCN(C(=O)/C=C/c5ccc(Cl)c(Cl)c5)CC4)CC3)c[nH]c2c1 | -0.41% | 0.85% | -2.09%
Oc1cc2c(cc1CN1CCN(Cc3ccccc3)CC1)CCC2 | 0.8% | 1.17% | -1.19%
S=C(NCCc1ccc(Cl)cc1)N1CCC(CN2CCC(c3c[nH]c4ccccc34)CC2)CC1 | 3.04% | 1.73% | 1.67%
Cc1cccc2[nH]cc(C3CCN(CC4CCC(NC(=O)/C=C/c5ccc(Cl)c(Cl)c5)CC4)CC3)c12 (stereo not given) | 0.63% | 6.74% | 0.15%
Cc1cc(N)nc2ccc(CNCCc3ccccc3Br)cc12 | 1.91% | 1.25% | 1.79%
